# Experimental data as given in PubChem BioAssay (NCI).
# Where “and” joins values, the source holds several entries; their conditions need not be identical. Identical values can stand only once. Compounds without any hit were thinned out: in the full panel of roughly 83,000, 20% have a hit.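 Step 1: grow cells in 96-well plates. Step 2: add test compound at a single concentration. Step 3: incubate 48 h. Step 4: record percent growth.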 Calls of active or inactive are those of the source. The calls were made as follows: active = growth percent below 10; inactive = the rest.
# Key:
# Experiment in all cases: NCI-60 one-dose screen, 48 h (100 = growth as untreated, 0 = no growth, -100 = all killed)
# Conditions in all cases: 10 µM unless noted
# DU-145 prostate = tested on: DU-145 prostate
# K-562 leukemia = tested on: K-562 leukemia
# MALME-3M melanoma = tested on: MALME-3M melanoma
# MDA-MB-231 breast = tested on: MDA-MB-231 breast
# RXF 393 renal = tested on: RXF 393 renal
# SF-268 CNS = tested on: SF-268 CNS
# SF-295 CNS = tested on: SF-295 CNS
# SF-539 CNS = tested on: SF-539 CNS
# UACC-257 melanoma = tested on: UACC-257 melanoma
# M14 melanoma = tested on: M14 melanoma
SMILES,growth (DU-145 prostate),growth (K-562 leukemia),growth (MALME-3M melanoma),growth (MDA-MB-231 breast),growth (RXF 393 renal),growth (SF-268 CNS),growth (SF-295 CNS),growth (SF-539 CNS),growth (UACC-257 melanoma),growth (M14 melanoma)
CCCNNC(=O)/C=C/c1ccc(CNCCc2c(C)[nH]c3ccccc23)cc1,24.4% [2.5 µM] (inactive),10.7% [2.5 µM] (inactive),20% [2.5 µM] (inactive),35% [2.5 µM] (inactive),-17.9% [2.5 µM] (active),32.1% [2.5 µM] (inactive),18% [2.5 µM] (inactive),31.1% [2.5 µM] (inactive),-9.62% [2.5 µM] (active),17.7% [2.5 µM] (inactive)
COc1ccc(NC(=O)Nc2ccccc2CNc2nc(Nc3ccc(OCCN4CCCC4)cc3)ncc2Cl)cc1,18% (inactive),0.588% (active),-63.7% (active),-59.1% (active),-75.6% (active),35.8% (inactive),11.1% (inactive),-84.2% (active),-46.8% (active),-75.6% (active)
CCCCC(NC(=O)CN1C(=O)/C(=C/C(C)=C/c2ccccc2)SC1=S)C(=O)O (stereo not given),111% (inactive),107% (inactive),91.8% (inactive),92.7% (inactive),105% (inactive),100% (inactive),95% (inactive),101% (inactive),104% (inactive),96.6% (inactive)
CN1C(=O)N(C)C2(c3ccccc3)N(CC(=O)Nc3ccccc3O)C(=O)NC12c1ccccc1 (stereo not given),110% (inactive),101% (inactive),107% (inactive),101% (inactive),113% (inactive),96.5% (inactive),101% (inactive),96.4% (inactive),125% (inactive),105% (inactive)
COc1cc(/C=C2\CCC/C(=C\c3cc(CN4CCCC4)c(O)c(OC)c3)C2=O)cc(CN2CCCC2)c1O,2.36% (active),11.1% (inactive),81.6% (inactive),12.5% (inactive),10.6% (inactive),35.3% (inactive),62.5% (inactive),23% (inactive),86.6% (inactive),19.6% (inactive)
O=C(Cc1ccc(F)cc1)c1ccccc1,127% (inactive),100% (inactive),107% (inactive),111% (inactive),118% (inactive),113% (inactive),117% (inactive),113% (inactive),114% (inactive),105% (inactive)
CCc1c2c(nc3ccc(OCc4ccc(B5OC(C)(C)C(C)(C)O5)cc4)cc13)-c1cc3c(c(=O)n1C2)COC(=O)[C@]3(O)CC,3.05% (active),19.8% (inactive),-6.1% (active),34.2% (inactive),-25.7% (active),5.96% (active),5.44% (active),-35.6% (active),-9.18% (active),2.91% (active)
CCCCC#Cc1c(/C=C(\CCCC)SCC)n(C)c(=O)[nH]c1=O,110% (inactive),72.2% (inactive),112% (inactive),102% (inactive),-12.1% (active),93.7% (inactive),114% (inactive),98.4% (inactive),98.9% (inactive),105% (inactive)
Cc1ccc(/C=C2\COc3ccc(O)c(O)c3C2=O)cc1,4.29% (active),13% (inactive),-27.3% (active),-24.8% (active),-35.3% (active),-37.6% (active),33.1% (inactive),-63.9% (active),10.1% (inactive),3.41% (active)
O=C1/C(=C/c2ccc(F)c(F)c2)CN(C(=O)C(Cl)Cl)C/C1=C\c1ccc(F)c(F)c1,-98.1% (active),-19.4% (active),-80.2% (active),-73.7% (active),-93.1% (active),-39.4% (active),-96.8% (active),-98.9% (active),-74.8% (active),-90.1% (active)
CC(C)(C)c1cc(NC(=O)Nc2ccc(-c3cn4c(n3)sc3cc(OCCN5CCOCC5)ccc34)cc2)no1,35.5% (inactive) and 45.5% (inactive),11.9% (inactive) and 33.9% (inactive),28.9% (inactive) and 20.2% (inactive),43.3% (inactive) and 35.6% (inactive),-6.16% (active) and -13.6% (active),37.2% (inactive) and 22.8% (inactive),-58.7% (active) and 16.4% (inactive),-83.3% (active) and 13.6% (inactive),4.5% (active) and -6.8% (active),37.4% (inactive) and 24% (inactive)
CCN1C(=O)N(c2ccccc2)C2NC(=S)N(/N=C/C=C/c3ccccc3)C21 (stereo not given),8.79% (active),8.8% (active),45.8% (inactive),15.7% (inactive),9.01% (active),31.9% (inactive),2.91% (active),-27% (active),39.5% (inactive),0.94% (active)
Cc1ccc2nc3ccccc3c(NCc3ccc(Cl)cc3)c2c1,51.4% (inactive),2.63% (active),-14% (active),37.7% (inactive),29% (inactive),79.1% (inactive),43.7% (inactive),40.2% (inactive),-2.88% (active),-17.1% (active)
COc1cc(-c2nc(SCCC(C)C)nc(Nc3ccc(F)cc3)c2C#N)cc(OC)c1OC,66.2% (inactive),85.2% (inactive),94.4% (inactive),38.4% (inactive),95.5% (inactive),65.9% (inactive),85.4% (inactive),52.3% (inactive),103% (inactive),91% (inactive)
CN1CCN(Cc2ccc(NC(=O)c3cccc(C#Cc4c(N)ncc5ccc(F)cc45)c3)cc2C(F)(F)F)CC1,-89.9% (active),-29.5% (active),-54.5% (active),-79% (active),-89.6% (active),-45.8% (active),-65.4% (active),-94.5% (active),-62.5% (active),-71% (active)
CCCCCCCC/C=C\CCCCCCCCOc1ccccc1CC(=O)NCC[N+]1(C)CCOCC1,85.3% (inactive),56.9% (inactive),100% (inactive),80.1% (inactive),24.7% (inactive),66.8% (inactive),67.6% (inactive),91.3% (inactive),83.8% (inactive),75.6% (inactive)
CC1(Cc2ccccc2)CC2=C(C(=O)O1)C(c1ccccc1)NC(=O)N2 (stereo not given),111% (inactive),78.4% (inactive),104% (inactive),103% (inactive),108% (inactive),110% (inactive),104% (inactive),94.5% (inactive),101% (inactive),98% (inactive)
COc1ccc(-c2nc(Cl)c3c(C)nn(-c4ccc(F)cc4)c3n2)cc1,111% (inactive),100% (inactive),115% (inactive),106% (inactive),122% (inactive),106% (inactive),107% (inactive),111% (inactive),91.9% (inactive),100% (inactive)
Cc1cc2nc(C(Cl)Cl)nc(-c3ccc(Cl)cc3)n2n1,-3.35% (active),12.2% (inactive),-16.5% (active),-2.03% (active),-74.4% (active),7.03% (active),2.71% (active),3.16% (active),30.9% (inactive),-20.3% (active)
BrC1=C(Br)C(Br)(Br)C(Br)=C1Br,106% (inactive),32.9% (inactive),106% (inactive),73.7% (inactive),75.1% (inactive),97.8% (inactive),113% (inactive),82.2% (inactive),84.7% (inactive),65.2% (inactive)
COc1cc(CNC(=O)CCCC/C=C/C(C)C)ccc1O,112% (inactive) and 120% (inactive),84.1% (inactive) and 93.3% (inactive),154% (inactive) and 95.6% (inactive),85.1% (inactive) and 83.3% (inactive),-46.1% (active) and 98.6% (inactive),84.9% (inactive) and 91.6% (inactive),128% (inactive) and 107% (inactive),95.6% (inactive) and 90.7% (inactive),119% (inactive) and 112% (inactive),117% (inactive) and 99.5% (inactive)
COC1=CC(c2ccc[nH]2)=N/C1=C\c1[nH]c(C)c(C(=O)Oc2ccccc2)c1C,9.64% (active),8.48% (active),-79.6% (active),-69.2% (active),-9.71% (active),14.9% (inactive),-74.9% (active),-74.6% (active),-54.9% (active),-59.2% (active)
Cc1nc2sc(C(=O)Nc3cccc(Cl)c3C)c(N)c2cc1C(O)c1ccccc1 (stereo not given),10.7% (inactive),6.05% (active),50.2% (inactive),15.3% (inactive),46.2% (inactive),24% (inactive),26.9% (inactive),0.0688% (active),57% (inactive),7.42% (active)
